Tau fluor cs – Counterscreen qHTS for Inhibitors of Tau Fibril Formation, Fluorescence Polarization; Potency, µM (titrated, usually from 57.7 µM); tau K18 P301L Alexa594 fluorescence, heparin fibrillization; 0.93% of 280,000 active; further: nearly all actives have a fitted effect of over 55% in size
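Human tau K18 P301L (15 uM unlabeled, 0.24 uM Alexa 594-labeled) in 100 mM sodium acetate pH 7 with 20 uM heparin, 6 hr at 37 C. ThT 30 uM added, 1 hr ambient; Alexa 594 FP and total fluorescence read at 555/632 nm.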
Tau fibril ThT – qHTS for Inhibitors of Tau Fibril Formation, Thioflavin T Binding. Microtubule-associated protein tau (Homo sapiens), P10636. recombinant tau K18 P301L, heparin-induced fibrillization, ThT fluorescence. Potency, µM (highest dose often 57.4 µM), actives largely listed as inhibitors. 2.1% of 270,000 active. AID 1460, 2008; further: nearly all actives have a fitted effect of over 55% in size
Target sequence (P10636 561-689 P618L limits assumed): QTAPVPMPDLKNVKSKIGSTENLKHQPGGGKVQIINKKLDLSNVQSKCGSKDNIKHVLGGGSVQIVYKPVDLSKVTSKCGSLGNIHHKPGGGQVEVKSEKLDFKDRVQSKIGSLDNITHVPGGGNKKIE
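Using a mix of unlabeled (15 uM) and Alexa 594-labeled (0.24 uM) tau K18 P301L, heparin-triggered fibrillization over 6 hr at 37 C was scored by ThT fluorescence.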
VDR inhibitor – Inhibitors of the vitamin D receptor (VDR): qHTS | Vitamin D3 receptor (Homo sapiens), P11473 | VDR-SRC2-3 peptide fluorescence polarization, 2 h | Potency, µM, usual class: inhibitors | 0.93% of 400,000 active
Target sequence (P11473 whole entry, looked up): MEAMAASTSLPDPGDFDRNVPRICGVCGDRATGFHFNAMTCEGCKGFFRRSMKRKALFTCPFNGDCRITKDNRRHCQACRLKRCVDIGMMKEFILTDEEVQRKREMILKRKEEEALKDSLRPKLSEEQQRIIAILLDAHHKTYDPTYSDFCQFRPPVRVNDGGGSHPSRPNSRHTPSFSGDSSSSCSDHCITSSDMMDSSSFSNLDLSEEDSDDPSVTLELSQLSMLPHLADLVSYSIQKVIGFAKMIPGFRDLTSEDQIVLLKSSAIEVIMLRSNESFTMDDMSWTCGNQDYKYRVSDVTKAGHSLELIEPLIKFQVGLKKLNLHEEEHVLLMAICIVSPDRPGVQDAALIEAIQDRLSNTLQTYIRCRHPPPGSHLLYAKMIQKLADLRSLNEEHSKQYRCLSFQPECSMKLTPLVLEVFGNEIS
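Inhibition of the VDR/SRC2-3 peptide interaction is quantified by fluorescence polarization. Compounds (23 nl, pintool) incubate with the reagents for 2 hours at ambient room temperature.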
PLK1 PBD block – qHTS for Inhibitors of PLK1-PDB (polo-like kinase 1 - polo-box domain): Primary Screen. Serine/threonine-protein kinase PLK1 (Homo sapiens), P53350. Plk1 PBD binding of FITC phosphopeptide, fluorescence polarization. Potency, µM, most hits filed as inhibitors. 2.8% of 360,000 active; further: series mostly up to about 57 µM; nearly all actives have a fitted effect of over 65% in size
Tau FP inhib – qHTS for Inhibitors of Tau Fibril Formation, Fluorescence Polarization | Microtubule-associated protein tau (Homo sapiens), P10636 | K18 P301L tau heparin fibrillization, Alexa594 FP, 6 h | Potency, µM (titrated, usually from 57.7 µM), most hits filed as inhibitors | 0.39% of 280,000 active; further: nearly all actives have a fitted effect of over 55% in size
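Compound effects on tau fibrillization are measured by Alexa 594 fluorescence polarization (ex 555, em 632 nm). K18 P301L tau is used at 15 uM with 0.24 uM labeled tracer, and 20 uM heparin induces aggregation over 6 hr at 37 C.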
Sfp PPTase inh – qHTS Assay for Inhibitors of Bacillus subtilis Sfp phosphopantetheinyl transferase (PPTase). Potency, µM, usual class: inhibitors. 4'-phosphopantetheinyl transferase ffp (Bacillus subtilis), Q9F4F7. 3.5% of 310,000 active. AID 1490, 2009. Biochemical Sfp PPTase activity, qHTS;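 further: the enzyme is Sfp with the accession as filed and its product quenches rhodamine fluorescence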
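Buffer: 50 mM Hepes-Na pH 7.6, 10 mM MgCl2, 0.01% Nonidet P-40, 0.01% BSA. Enzyme 15 nM, pre-exposed to compound 15 min; substrates then added and fluorescence change tracked over 30 min.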
Numbers stand for hits; n = inactive; u = inconclusive; x = not tested or not shown; ! = repeats disagree; [ ] = another dose, or the depositor's remark. An excerpt weighted towards active compounds, which were near 6% of everything screened. The call rests on the fitted dose curve; in most records, active means well fitted curve in the direction sought with a large enough effect; inconclusive means small, poorly fitted or top-dose-only effect, or another doubt; inactive means no such curve, though single readings can be large; an effect the other way counts as inactive or inconclusive.

SMILES	Tau fluor cs	Tau fibril ThT	VDR inhibitor	PLK1 PBD block	Tau FP inhib	Sfp PPTase inh
CC1(C)C(=O)C=C[C@@]2(C)C1=C(O)C(=O)[C@@]1(C)C2CC[C@@]2(C)C(c3ccoc3)C[C@H]3O[C@@]321 (stereo partly drawn)	n	u	7.9µM	x	n	n
C=CC(C)(C)c1c2c(c(O)c3c(=O)c4ccc(O)c(O)c4oc13)C=CC(C)(C)O2	15.8µM[quencher]	u	n	x	u	n
CC1=C2C(=CO[C@H](C)[C@H]2C)C(=O)C(C(=O)O)=C1O	n	u	u	x	n	n
C=CCN1CCc2cccc3c2C1Cc1ccc(O)c(O)c1-3 (stereo not drawn)	14µM[quencher]	14µM	u	x	u	45µM
CCCC/C=C/[C@@H](NP(=O)(c1ccccc1)c1ccccc1)c1ccccc1OC	n	u	x	x	u	u
CCCCNC(=O)c1c(N)n(CCCOC)c2nc3ccccc3nc12	u	u	50.1µM	n	n	n
O=C(CCS(=O)(=O)c1ccccc1)Nc1nnc(-c2ccco2)o1	x	x	n	n	x	u
c1cncc(C2CCCCN2)c1 (stereo not drawn)	n	n	n	n	n	n
Cc1ccc2c(c1)CC1(CN2C)C(=O)NC(=O)N(CCC2=CCCCC2)C1=O (stereo not drawn)	n	25µM	n	n	u	n
CCOC(=O)[C@]12Cc3cc(Cl)ccc3[C@H]1N(C)C(=O)c1cc(OC)ccc12	x	x	x	11µM	x	x
O=C(NC1CCCCC1)c1cn(CCN2CCOCC2)c2cc(Cl)ccc2c1=O	x	x	n	x	x	n
CCOC(=O)[C@]12Cc3cc(C)ccc3[C@H]1N(CCC(=O)OC)C(=O)c1ccccc12	x	x	x	8.44µM	x	x
Cc1ccc(C)c(CN2C(=O)c3ccccc3S(=O)(=O)c3ccc(C(=O)N4CCCCCC4)cc32)c1	n	n	u	x	n	x
COc1ccc(CN2C(=O)NC(=O)/C(=C/c3ccc([N+](=O)[O-])o3)C2=O)cc1	u	8.91µM	x	x	u	50.1µM
COC1=CC(=O)O[C@H](/C=C/c2ccc3c(c2)OCO3)C1	x	x	n	x	x	n
COc1ccc(C(=O)CN2CCOCC2)cc1F	n	u	n	n	n	n
CC1OC(=O)C(C(C)C)NC(=O)C(C(C)C)OC(=O)C(C(C)C)NC(=O)C(C)OC(=O)C(C(C)C)NC(=O)C(C(C)C)OC(=O)C(C(C)C)NC(=O)C(C)OC(=O)C(C(C)C)NC(=O)C(C(C)C)OC(=O)C(C(C)C)NC1=O (stereo not drawn)	n	n	n	x	n	n
COc1ccc(C(CNC(=O)Cc2ccc(Cl)c(Cl)c2)N2CCCCC2)cc1 (stereo not drawn)	x	x	n	n	x	n
CC1(C)N(O)C(c2ccc(C(=O)O)cc2)=[N+]([O-])C1(C)C	n	u	u	x	n	u
O=C(Nc1ccc(Cl)c(C(F)(F)F)c1)NC1CC2CCCC(C1)N2Cc1ccccc1 (stereo not drawn)	u	n	n	n	28µM	n
COc1cc2c(cc1/C=C/[N+](=O)[O-])OCO2	n	u	25µM	u	n	n
COc1ccc(Cn2c(N)c(C(=O)NCc3ccco3)c3nc4ccccc4nc32)cc1OC	u	14.1µM	n	n	u	u
O=C(Nc1ccc2c(c1)OCCO2)c1cccn(Cc2cccc(F)c2)c1=O	u	u	n	x	n	x
CCCCCCCCCOc1ccc2[nH]cc(CCN)c2c1	7.9µM[quencher]	u	n	x	u	50µM
COC(=O)C12CC3=CCC4C(=O)N(c5ccccc5)C(=O)C4C3Cc3ccccc3[C@@H]1CNC2=O (stereo partly drawn)	n	n	n	x	n	n
SMILES	Tau fluor cs	Tau fibril ThT	VDR inhibitor	PLK1 PBD block	Tau FP inhib	Sfp PPTase inh
CCc1ccc(N2C(=O)NC(=O)C(Cc3ccc(OC)cc3OC)C2=O)cc1 (stereo not drawn)	n	u	n	n	u	50µM
CCOC(=O)CC(NC(=O)C(Cc1ccc(N(CCCl)CCCl)cc1)NC(C)=O)C(=O)OCC (stereo not drawn)	n	n	u	6µM	n[2.34 µM]	79µM
Cc1cc(/C=C2/C(=O)NC(=O)N(c3ccccc3)C2=O)c(C)n1-c1ccc(F)cc1	x	x	n	u	x	x
CC[C@H](C)/C=C(C)/C=C/C1=CC2=C(Cl)C(=O)[C@@](C)(OC(C)=O)C(=O)C2=CO1	x	x	39.8µM	1.06µM	x	x
O=c1[nH]c(O)c(N=Nc2cc([N+](=O)[O-])ccc2O)c(=O)[nH]1	n	14µM	n	n	n	n
CN(C)c1c([N+](=O)[O-])cc(N2C(=O)C=CC2=O)cc1[N+](=O)[O-]	x	x	16µM	3µM	x	x
N#CC(C#N)=Cc1ccc([N+](=O)[O-])c(O)c1	u	25µM	x	x	u	35µM
Cc1cc(/C=C2\C(=O)NC(=O)N(Cc3ccccc3Cl)C2=O)c(C)n1-c1ccc(C(=O)O)cc1	n	u	u	10.6µM	u	n
C=C(C)[C@H]1CN[C@H](C(=O)O)[C@@H]1CC(=O)O	n	n	n	x	n	u
c1cc(CN2CCCC3(CCNCC3)C2)ccn1	x	x	u	x	x	n
O=C1Nc2cc(C(=O)N3CCC4(CC3)OCCO4)ccc2NC1CSCc1cccc(F)c1 (stereo not drawn)	x	x	x	x	x	50µM
O=C(Nc1cccc(F)c1)N1CCCC2(CCN(C(=O)Oc3ccccc3)CC2)C1	x	x	n	x	x	n
Cc1cc([N+](=O)[O-])c(Cl)cc1NC(=O)C(C)C	n	n	n	n	n	n
COCCCNC(=O)c1c(N)n(Cc2ccco2)c2nc3ccccc3nc12	u	u	n	n	n	12.6µM
CCOC(=O)[C@]12Cc3cc(OC)ccc3[C@H]1N(CC(=O)OC)C(=O)c1ccccc12	x	x	x	n	x	x
O=C(CNC(=O)c1ccc(Br)cc1)NCC(=O)OCC(=O)c1ccc([N+](=O)[O-])cc1	n	28µM	u	n	u	n
CN(C)CCO	n	u	n	x	n	n
NC(=O)c1cn(C2OC(CO)C(O)C2O)c2ncnc(N)c12 (stereo not drawn)	n	n	n	n	n	n
CC1(c2ccc(Cl)cc2Cl)OCC(Cn2cncn2)O1 (stereo not drawn)	n	n	n	n	n	n
CSc1ccc(CN2CCN(Cc3ccccc3Cl)CC2)cc1	n	n	n	n	n	22µM
Clc1cccc(CN2CCCCC2c2cccnc2)c1 (stereo not drawn)	n	n	n	n	n	50µM
CN1C(=O)C(=Cc2ccc(Sc3ccccc3)o2)C(=O)N(C)C1=O	u	u	u	u	n	n
O=C(O)[C@@H]1CCN1	n	n	n	x	n	x

Screening results as filed in PubChem.
